In the supplement of paper PMC12282887:
± gives the standard deviation of the averaged measurements.

Legend:
Assay in all cases: promoter activity interaction Z-score (Lux/OD deviation from empty-vector control); higher = stronger promoter induction by the compound
[1] = test system: E. coli BW25113 acrABp lux reporter
How it was run: (§1)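 E. coli BW25113 (wild type or marA, soxS or rob deletion) carrying low-copy luxCDABE promoter reporters grew in 40 µl LB Lennox in 384-well plates at 37°C. Each compound was tested at four 1:2 dilutions in biological duplicates. OD600 and luminescence were read every 30 min for 12 h. Areas were taken over 0–8 h (wild type) or 1–9 h (mutants), and wells below 10% of median growth area were removed. The score is the Z-transformed residual of growth-normalised luminescence fitted against the empty-vector control.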

[2] = test system: E. coli BW25113 marRABp lux reporter
How it was run: as §1

[3] = test system: E. coli BW25113 micFp lux reporter
How it was run: as §1

[4] = test system: E. coli BW25113 ompFp lux reporter
How it was run: as §1

[5] = test system: E. coli BW25113 robp lux reporter
How it was run: as §1

[6] = test system: E. coli BW25113 soxSp lux reporter
How it was run: as §1

[7] = test system: E. coli BW25113 tolCp lux reporter
How it was run: as §1

[8] = 40.6 µg/ml, genetic background: wild type
[9] = 40.6 µg/ml, genetic background: ΔmarA
[10] = 40.6 µg/ml, genetic background: Δrob
[11] = 40.6 µg/ml, genetic background: ΔsoxS
[12] = 81.1 µg/ml, genetic background: wild type
[13] = 81.1 µg/ml, genetic background: ΔmarA
[14] = 81.1 µg/ml, genetic background: Δrob
[15] = 81.1 µg/ml, genetic background: ΔsoxS
[16] = 162.2 µg/ml, genetic background: wild type
[17] = 162.2 µg/ml, genetic background: ΔmarA
[18] = 162.2 µg/ml, genetic background: Δrob
[19] = 162.2 µg/ml, genetic background: ΔsoxS
[20] = 324.4 µg/ml, genetic background: wild type
[21] = 324.4 µg/ml, genetic background: ΔmarA
[22] = 324.4 µg/ml, genetic background: Δrob
[23] = 324.4 µg/ml, genetic background: ΔsoxS

C=C[C@H]1CN2CC[C@H]1C[C@H]2[C@H](O)c1ccnc2ccc(OC)cc12 [Quinine]
promoter activity interaction Z-score [1, 8]: -0.0276 ± 0.14
promoter activity interaction Z-score [1, 9]: 0.379 ± 1.7
promoter activity interaction Z-score [1, 10]: -0.214 ± 0.025
promoter activity interaction Z-score [1, 11]: -0.207 ± 0.36
promoter activity interaction Z-score [1, 12]: -0.0617 ± 0.23
promoter activity interaction Z-score [1, 13]: 0.66 ± 0.57
promoter activity interaction Z-score [1, 14]: -0.0693 ± 0.15
promoter activity interaction Z-score [1, 15]: 0.146 ± 0.074
promoter activity interaction Z-score [1, 16]: -0.321 ± 0.19
promoter activity interaction Z-score [1, 17]: -0.122 ± 1
promoter activity interaction Z-score [1, 18]: 0.00483 ± 0.12
promoter activity interaction Z-score [1, 19]: -0.386 ± 0.088
promoter activity interaction Z-score [1, 20]: -0.269 ± 0.44
promoter activity interaction Z-score [1, 21]: -0.173 ± 0.094
promoter activity interaction Z-score [1, 22]: 0.046 ± 0.023
promoter activity interaction Z-score [1, 23]: -0.181 ± 0.2
promoter activity interaction Z-score [2, 8]: 0.0904 ± 0.38
promoter activity interaction Z-score [2, 9]: -0.307 ± 0.24
promoter activity interaction Z-score [2, 10]: -0.00554 ± 0.082
promoter activity interaction Z-score [2, 11]: -0.106 ± 0.073
promoter activity interaction Z-score [2, 12]: -0.119 ± 0.029
promoter activity interaction Z-score [2, 13]: 0.197 ± 0.19
promoter activity interaction Z-score [2, 14]: -0.0844 ± 0.1
promoter activity interaction Z-score [2, 15]: 0.0817 ± 0.18
promoter activity interaction Z-score [2, 16]: -0.16 ± 0.05
promoter activity interaction Z-score [2, 17]: 0.254 ± 0.062
promoter activity interaction Z-score [2, 18]: -0.151 ± 0.3
promoter activity interaction Z-score [2, 19]: -0.0309 ± 0.098
promoter activity interaction Z-score [2, 20]: 1.1 ± 0.12
promoter activity interaction Z-score [2, 21]: 1.18 ± 0.12
promoter activity interaction Z-score [2, 22]: -0.164 ± 0.17
promoter activity interaction Z-score [2, 23]: 0.579 ± 0.51
promoter activity interaction Z-score [3, 8]: 0.322 ± 0.35
promoter activity interaction Z-score [3, 9]: 0.0116 ± 0.1
promoter activity interaction Z-score [3, 10]: -0.133 ± 0.038
promoter activity interaction Z-score [3, 11]: -0.0747 ± 0.16
promoter activity interaction Z-score [3, 12]: 0.106 ± 0.04
promoter activity interaction Z-score [3, 13]: 0.118 ± 0.17
promoter activity interaction Z-score [3, 14]: -0.0678 ± 0.18
promoter activity interaction Z-score [3, 15]: 0.253 ± 0.078
promoter activity interaction Z-score [3, 16]: 0.0719 ± 0.29
promoter activity interaction Z-score [3, 17]: 0.23 ± 0.0035
promoter activity interaction Z-score [3, 18]: 0.137 ± 0.068
promoter activity interaction Z-score [3, 19]: 0.356 ± 0.086
promoter activity interaction Z-score [3, 20]: 0.7474 ± 0.0019
promoter activity interaction Z-score [3, 21]: 0.582 ± 0.025
promoter activity interaction Z-score [3, 22]: 0.201 ± 0.17
promoter activity interaction Z-score [3, 23]: 1.13 ± 0.047
promoter activity interaction Z-score [4, 8]: 0.0547 ± 0.22
promoter activity interaction Z-score [4, 9]: -0.33 ± 0.1
promoter activity interaction Z-score [4, 10]: -0.566 ± 0.33
promoter activity interaction Z-score [4, 11]: 0.39 ± 0.047
promoter activity interaction Z-score [4, 12]: -0.0322 ± 0.074
promoter activity interaction Z-score [4, 13]: 0.401 ± 0.48
promoter activity interaction Z-score [4, 14]: 0.0636 ± 0.022
promoter activity interaction Z-score [4, 15]: 0.369 ± 0.07
promoter activity interaction Z-score [4, 16]: -0.435 ± 0.35
promoter activity interaction Z-score [4, 17]: -0.0896 ± 0.32
promoter activity interaction Z-score [4, 18]: 0.318 ± 0.14
promoter activity interaction Z-score [4, 19]: -0.194 ± 0.092
promoter activity interaction Z-score [4, 20]: -0.15 ± 0.097
promoter activity interaction Z-score [4, 21]: 0.352 ± 0.51
promoter activity interaction Z-score [4, 22]: -0.0516 ± 0.19
promoter activity interaction Z-score [4, 23]: -0.0712 ± 0.12
promoter activity interaction Z-score [5, 8]: 0.233 ± 0.19
promoter activity interaction Z-score [5, 9]: -0.32 ± 0.61
promoter activity interaction Z-score [5, 10]: -0.0483 ± 0.15
promoter activity interaction Z-score [5, 11]: 0.121 ± 0.51
promoter activity interaction Z-score [5, 12]: -0.103 ± 0.11
promoter activity interaction Z-score [5, 13]: 0.432 ± 0.065
promoter activity interaction Z-score [5, 14]: 0.674 ± 0.12
promoter activity interaction Z-score [5, 15]: 0.933 ± 0.31
promoter activity interaction Z-score [5, 16]: -0.361 ± 0.36
promoter activity interaction Z-score [5, 17]: 0.246 ± 0.82
promoter activity interaction Z-score [5, 18]: 0.504 ± 0.18
promoter activity interaction Z-score [5, 19]: 0.352 ± 0.57
promoter activity interaction Z-score [5, 20]: -0.236 ± 0.25
promoter activity interaction Z-score [5, 21]: 0.371 ± 0.84
promoter activity interaction Z-score [5, 22]: 0.206 ± 0.3
promoter activity interaction Z-score [5, 23]: -0.277 ± 1.1
promoter activity interaction Z-score [6, 8]: -0.2102 ± 0.00085
promoter activity interaction Z-score [6, 9]: -0.278 ± 0.015
promoter activity interaction Z-score [6, 10]: -0.273 ± 0.13
promoter activity interaction Z-score [6, 11]: -0.121 ± 0.17
promoter activity interaction Z-score [6, 12]: -0.286 ± 0.043
promoter activity interaction Z-score [6, 13]: -0.134 ± 0.031
promoter activity interaction Z-score [6, 14]: -0.188 ± 0.032
promoter activity interaction Z-score [6, 15]: -0.041 ± 0.2
promoter activity interaction Z-score [6, 16]: -0.297 ± 0.031
promoter activity interaction Z-score [6, 17]: -0.177 ± 0.0058
promoter activity interaction Z-score [6, 18]: 0.0402 ± 0.16
promoter activity interaction Z-score [6, 19]: -0.15 ± 0.37
promoter activity interaction Z-score [6, 20]: -0.241 ± 0.021
promoter activity interaction Z-score [6, 21]: -0.171 ± 0.066
promoter activity interaction Z-score [6, 22]: -0.243 ± 0.11
promoter activity interaction Z-score [6, 23]: -0.272 ± 0.35
promoter activity interaction Z-score [7, 8]: -0.906 ± 1
promoter activity interaction Z-score [7, 9]: -0.418 ± 0.34
promoter activity interaction Z-score [7, 10]: 0.214 ± 1.5
promoter activity interaction Z-score [7, 11]: -0.701 ± 0.52
promoter activity interaction Z-score [7, 12]: -0.18 ± 0.28
promoter activity interaction Z-score [7, 13]: 0.28 ± 0.4
promoter activity interaction Z-score [7, 14]: -0.738 ± 0.76
promoter activity interaction Z-score [7, 15]: -0.512 ± 0.23
promoter activity interaction Z-score [7, 16]: -0.157 ± 0.39
promoter activity interaction Z-score [7, 17]: 0.0619 ± 0.15
promoter activity interaction Z-score [7, 18]: -0.0757 ± 0.051
promoter activity interaction Z-score [7, 19]: -0.611 ± 1.3
promoter activity interaction Z-score [7, 20]: -0.913 ± 0.14
promoter activity interaction Z-score [7, 21]: 0.586 ± 1.1
promoter activity interaction Z-score [7, 22]: -0.0963 ± 1.2
promoter activity interaction Z-score [7, 23]: 0.127 ± 0.016
